Test results as given in the supplement of paper PMC9897528.

The compounds below were run on Scedosporium aurantiacum CBS 136046 (assay: growth inhibition relative to DMSO control (OD600); higher = more antifungal activity, active = 80 or more; extreme values may be limits of the assay). Settings: 5 µM; 72 h; 37 °C.
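Note: conidia screened in RPMI 1640 medium under 5% CO2, growth read by spectrophotometer, medium with 0.5% DMSO serving as the untreated reference.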

Growth inhibition, inactive:
N[C@H]1CCC[C@H]1C(=O)O 4.68%
Cc1cc(NS(=O)(=O)c2ccc(-c3ccc(F)cc3F)cc2)no1 11.5%
Cc1cc(O)c2c(c1)C(=O)c1c(I)c(O)c(I)c(O)c1C2=O 2.05%
COc1ccc(OCc2ccc(COc3c(Cl)cccc3Cl)cc2)c(Cl)c1 21.7%
NC(=O)c1cnccn1 1.73%
N=c1n(CCN2CCCCC2)c2ccccc2n1CC(O)COc1ccc(Cl)cc1Cl (stereo not drawn) 25.3%
OB1OCc2cc(Cl)ccc21 6.18%
CCNC(=O)Nc1cc2c(-c3ccnc(C)c3)ccc(CNC(=O)OC)c2cn1 13.3%
CN(C(=O)C1(c2ccc(Cl)cc2)CCC1)c1ccccc1 13.9%
C[C@H](NC(CC(=O)c1ccccc1C(F)(F)F)C(=O)O)c1ccccc1 (stereo partly drawn) 2.25%
COc1ccc(NC(=O)CC2Sc3ncnn3C2=O)cc1 (stereo not drawn) 0%
Cc1ccccc1NC(=O)Nc1cccc([N+](=O)[O-])c1 12.4%
O=C(NC1CCCc2c1[nH]c1ccc(Cl)cc21)c1ccccn1 (stereo not drawn) 15.1%
COc1cc(NS(=O)(=O)c2ccc(C)cc2)c2ncccc2c1 27.9%
[N-]=[N+]=N[C@H]1C[C@H](n2ccc(=O)[nH]c2=O)O[C@@H]1CO 11.7%
CN(C/C=C/C#CC(C)(C)C)Cc1cccc2ccccc12 23.6%
C/C(=N\NC(=O)C1CC1c1ccccc1)c1ccc(NC(=O)c2ccco2)cc1 (stereo not drawn) 1.06%
CC1(C)C[C@H]1C(=O)N/C(=C\CCCCSC[C@@H](N)C(=O)O)C(=O)O 4.68%
CCNC(=O)Nc1cc(-c2ccccc2)c(-c2cncc(C(=O)O)c2)cn1 8.53%
O=C(NCc1ccc(F)cc1)c1c(O)c2ncccc2[nH]c1=O 2.42%
Nc1ccc2oc(=O)ccc2c1I 8.52%
Nc1nnc(-c2ccc(Cl)cc2)s1 6.96%
COc1ccc(C)cc1NC(=O)c1ccc(S(=O)(=O)N2CCCCC2)cc1 32.4%
O=C(NC(=O)N1CCCc2ccccc21)c1ccc(Cl)cc1Cl 3.05%
CS(=O)(=O)c1ccc(Oc2ccc(Cl)cc2)cc1 15.2%
Nc1nc2c(Cc3cccnc3)c[nH]c2c(=O)[nH]1 2.57%
CCN(CC)CCn1c(=N)n(CC(O)COc2ccc(Cl)cc2Cl)c2ccccc21 (stereo not drawn) 10.2%
CC(Oc1ccc(Cl)cc1Cl)C(=O)NCc1ccc2c(c1)OCO2 (stereo not drawn) 17.5%
O[C@@](Cn1cnnn1)(c1ccc(F)cc1F)C(F)(F)c1ccc(-c2ccc(OCC(F)(F)F)cc2)cn1 47.1%
O=C(Nc1nnc(-c2ccc(Cl)cc2)o1)c1ccc(F)cc1 48.5%
CCc1ccccc1OCCN1CCCCCC1 26.2%
CC(C)Nc1nc2cc(Cl)c(Cl)cc2n1[C@H]1O[C@@H](CO)[C@H](O)[C@@H]1O 8.22%
O=C(Nc1cccc(C2=NCCN2)c1)c1ccc(-c2ccc(C(=O)Nc3cccc(C4=NCCN4)c3)cc2)cc1 1.73%
Nc1nc2c(ncn2/C=C2/CC2(CO)CO)c(=O)[nH]1 1.28%
Nc1nnnn1CCOc1c2[nH]c3ccc(Cl)cc3c2cc2c1[nH]c1ccc(Cl)cc12 49.3%
O=C(Nc1ccc(-c2ccccc2)cc1)C1=C(O)C(Cc2ccccc2)OC1=O (stereo not drawn) 45.3%
NCCCc1ccccc1C(=O)Nc1ncc([N+](=O)O)s1 0%
CCc1nc(N)nc(N)c1C#CC(C)c1cc(OC)cc(-c2ccncc2)c1 (stereo not drawn) 48.8%
